Test [1] has as its target Lysosomal acid glucosylceramidase (Homo sapiens) (UniProt P04062). The experiment in a line: Glucocerebrosidase-p2 (AID 348; in the data active = potency below about 10 µM; note: potency is the fitted concentration of half-maximal effect). To be noted: purified GBA, blue fluorogenic substrate, 40 min. An outline of the steps: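 Compounds titrated from 0.6 nM upwards against 0.2 nM enzyme in pH 5.9 citric acid/KH2PO4, taurocholate, tween-20; blue fluorogenic substrate 80 uM, 40 min room temperature, stopped and read Ex 365/Em 440 for AC50.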

The nature of test [2]: AP1 Signaling Pathway (AID 357; active = well fitted curve in either direction with a large enough effect, not every such curve was filed as active; note: % is set by controls: 0 for no effect and ±100 for the full control effect). The following applies: ME-180 AP-1-bla reporter, EGF-induced, beta-lactamase ratio, 5 h; at 7.69 µM (top of the series) unless noted. An outline of the steps: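 Cells are seeded overnight, exposed to compound titrations and an EC50 level of EGF for 5 hours at 37 °C, then loaded with CCF4 dye for 2.5 hours. Beta-lactamase activity under the AP-1 element is read as a blue/green ratio.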

Test [3] deals with Cytochrome P450 1A2 (Homo sapiens) (UniProt P05177). Description: p450-cyp1a2 (AID 410; calls by dose curve; note: potency is the fitted concentration of half-maximal effect;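 for activity change, negative = inhibition: -100% = full effect of reference inhibitor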). To be noted: recombinant CYP1A2, luciferin-ME demethylation, luminescence; series mostly up to 57 µM. An outline of the steps: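 Human CYP1A2 (20nM) demethylated Luciferin-ME at its Km (100uM) in 100mM KPO4. After 10 min compound preincubation, NADPH regeneration ran the reaction 60 min at room temperature. Luciferin was read by luminescence, normalized to 57 uM furafylline.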

Test [4] in a line: NFAT Signaling Pathway (AID 444; active = well fitted curve in either direction with a large enough effect, not every such curve was filed as active;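 note: carbachol stimulus at about its EC50 of 1 µM final; % is set by controls: 0 for no effect and ±100 for the full control effect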). To be noted: Jurkat NFAT-bla M1, carbachol, beta-lactamase ratio, 5 h; at 7.69 µM (top of the series) unless noted. An outline of the steps:
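Read-out: CCF4 FRET ratio (460 nm/530 nm) after 1 h RT dye loading, used for %activity and AC50 from titration series. Cells: Jurkat NFAT-β-lactamase/M1 line, treated with compound plus 1 uM carbachol for 5 h, 37 °C.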

Test [5] is described as follows: Stat Signaling Pathway (AID 446; active = well fitted curve in either direction with a large enough effect, not every such curve was filed as active;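 note: ME-180 cervical cancer cells given 40 pM IL-6 alongside compound; SIE-controlled beta-lactamase reporter measured as 460/530 nm FRET emission ratio; % is set by controls: 0 for no effect and ±100 for the full control effect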). To be noted: ME-180 (cervical carcinoma) SIE beta-lactamase reporter, IL-6 stimulated, 5 h; at 7.69 µM (top of the series) unless noted. An outline of the steps: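 IL-6/STAT signaling read in ME-180 cells via an SIE beta-lactamase reporter. Stimulus was 40 pM IL-6 (its AC50) for 5 hrs, so both activation and inhibition register.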
In test [6] the target is Glucocorticoid receptor (Homo sapiens) (UniProt P04150). The experiment in a line: GR-GFP Redistribution (AID 450;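 active = compounds whose dose series gives a full or clear partial fitted curve of increased nuclear translocation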; note: potency is the fitted concentration of half-maximal effect). To be noted: U2OS GR-GFP nuclear translocation, laser cytometry, 2 h.
Test [7] shares this target. Description: GR-EFC Redistribution (AID 451; calls by dose curve; note: potency is the fitted concentration of half-maximal effect). The following applies: CHO-K1 GR-EFC translocation, beta-gal luminescence, 2 h. An outline of the steps:
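Translocation of GR-ED fusion to nuclear EA restores b-gal, read by luminescence after 1 h room-temperature detection. Engineered CHO-K1 biosensor cells, 1,000/well, exposed 2 h at 37 C to titrations up to 46 uM final.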

In test [8] the target is Mitogen-activated protein kinase 10 (Mus musculus) (UniProt Q61831). Description: JNK3 AlphaScreen Assay (AID 530; active = well fitted curve in either direction with a large enough effect, not every such curve was filed as active;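 note: kinase came from lysate of stimulated human HepG2 cells; signal reports phosphorylation of biotinylated GST-cJun 1-79 at Ser73 with 10 µM ATP; % is set by controls: 0 for no effect and ±100 for the full control effect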). The following applies: JNK3 lysate, c-Jun phosphorylation; series mostly up to 57.1 µM. An outline of the steps: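 Room-temperature AlphaScreen kinase assay; pre-activated HepG2 lysate as JNK3 source, biotin-GST-cJun(1-79) substrate, 10 uM ATP, compound 15 min preincubation.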

Test [9] addresses 3',5'-cyclic-AMP phosphodiesterase 4B (Homo sapiens) (UniProt Q07343). The experiment in a line: qHTS Assay for Inhibitors of PDE-IV (AID 607; active = well fitted activation curve with a large enough effect in the main read-out, with a control signal flat, not every such curve was filed as active; note: % of control where 0% means no effect). The following applies: HEK293 ACTOne CNG channel cells, membrane potential fluorescence; series mostly up to 22.9 µM. An outline of the steps: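 Live HEK293 cells with a modified cyclic nucleotide-gated (CNG) channel report intracellular cAMP via membrane-potential dye fluorescence (ex 535/em 590 nm). Endogenous PDE-IV was targeted. Compounds were tested at up to 22.9 uM final; RO 20-1724 100 uM served as control.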

A short description of test [10]: qHTS Assay for Lipid Storage Modulators (AID 1519; calls by dose curve). The following applies: Drosophila S3 cells, BODIPY lipid droplet/cell ratio, laser cytometry, cells loaded with oleic acid; for activity change, negative = inhibition: at 57.5 µM (top of the series). An outline of the steps:
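Cells seeded at 5,000 per well were treated with compounds over a concentration series and loaded with oleic acid (400 uM, as added). Lipid droplet fluorescence (488 nm excitation, 500-530 nm channel) was read by laser-scanning cytometry and normalized to 20 uM Triacsin C.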

For test [11], the target named is Dual specificity protein kinase CLK4 (Homo sapiens) (UniProt Q9HAZ1). The experiment in a line: qHTS Assay for Inhibitors of CDC-like Kinase 4 (Kinase-Glo Assay) (AID 1770). Note: % is set by controls: 0 for no effect and ±100 for the full control effect; nearly all actives have a fitted effect of over 65% in size. The following applies: recombinant Clk4, Kinase-Glo ATP depletion luminescence; series mostly up to 66.7 µM. An outline of the steps: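 Readout: Kinase-Glo luminescence from ATP left after a 4.5 h room-temperature reaction of 25 nM Clk4 with 100 uM RS peptide and 1 uM ATP (final). Buffer: 25 mM Tris pH 7.5, 10 mM MgCl2.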
On the technique in general: In qHTS, concentration-response curves come from the screen itself.

Test [12] has the same target. The experiment in a line: qHTS Assay for Inhibitors of CDC-like Kinase 4 (ADP-Glo Assay) (AID 1771). Note: % is set by controls: 0 for no effect and ±100 for the full control effect; nearly all actives have a fitted effect of over 70% in size. To be noted: recombinant CLK4, ADP-Glo luminescence; series mostly up to 80 µM. An outline of the steps: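 Clk4 (25 nM) was incubated 1 hr at room temperature with 100 uM RS repeat peptide and 1 uM ATP in buffer with 2 mM MgCl2, 0.5 mM EGTA, 2.5 mM DTT. ADP formed was quantified by ADP-Glo luminescence.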

Test [13] has the same target. The experiment in a line: qHTS Assay for Inhibitors of CDC-like Kinase 4 (ADP-FP Assay) (AID 1795). Note: % is set by controls: 0 for no effect and ±100 for the full control effect; nearly all actives have a fitted effect of over 60% in size. To be noted: Transcreener ADP fluorescence polarization; series mostly up to 50 µM. An outline of the steps: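 FP readout: Orange Transcreener ADP2 tracer (4 nM) plus ADP antibody, read after 30 min at room temperature. Kinase step: 6.25 nM Clk4, 100 uM RS peptide, 1 uM ATP, pH 7.5, 1 h.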

For test [14], the target named is Ubiquitin carboxyl-terminal hydrolase 1 (Homo sapiens) (UniProt O94782). The experiment in a line: Inhibitors of USP1/UAF1: Pilot qHTS (AID 504865).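 Note: rhodamine fluorescence freed from ubiquitin-rhodamine substrate followed over time; top concentration of the series differs between compounds; % is set by controls: 0 for no effect and ±100 for the full control effect; nearly all actives have a fitted effect of over 35% in size.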 The following applies: purified USP1/UAF1, Ub-rhodamine cleavage fluorescence; series mostly up to 54.9 µM. An outline of the steps: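 1nM USP1/UAF1 + cpd, 15 min RT; start w/ Ub-Rho 150nM final; kinetic FL 480/540 nm, 6 reads q60 s. Buffer 50mM HEPES pH 7.8, 0.5mM EDTA, 1mM TCEP, 0.01% Tween-20, 0.1 mg/ml BSA.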

For test [15], the target named is Cytochrome P450 3A4 (Homo sapiens) (UniProt P08684). Description: qHTS Assay for Activators of Cytochrome P450 3A4 (AID 885). Note: nearly all actives have a fitted effect of over 65% in size. To be noted: recombinant CYP3A4, Luciferin-PPXE luminescence, 60 min; series mostly up to 57.1 µM. An outline of the steps: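 Quantitative HTS format: compounds preincubated with 20nM human CYP3A4 and Luciferin-PPXE substrate at KM, reaction started by NADPH regeneration, stopped after 60 min, luciferase luminescence read 20 min later.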

The nature of test [16]: Confirmation and Secondary Assay for Modulators of Hemoglobin Beta Chain Splicing at IVS2 654 locus (AID 910).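 Note: HeLa cells stably carrying EGFP split by mutant beta-globin IVS2-654 intron; per-well total GFP intensity by laser scanning cytometry after 2-day treatment; % of control where 0% means no effect.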 The following applies: HeLa EGFP-654 splicing reporter, GFP fluorescence, 48 h; series mostly up to 38.3 µM. An outline of the steps: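 Readout: per-well total peak green fluorescence (488 nm ex, 500–520 nm em) from objects 5–250 µm, reflecting correct splicing of an EGFP-654 reporter. Compounds were applied for 2 days at 37 °C to overnight-plated HeLa EGFP-654 cells; controls were DMSO and 500 nM IVS2-654 PNA.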

The target of test [17] is Rap guanine nucleotide exchange factor 3 (Homo sapiens) (UniProt O95398). The experiment in a line: Confirmatory qHTS for agonist of cAMP-regulated guanine nucleotide exchange factor 3 (EPAC1) (AID 1645881).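 Note: EPAC1 catalysed release of BODIPY-GDP from Rap1B seen as fluorescence loss; nearly all actives have a fitted effect of over 75% in size.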 The following applies: EPAC1 Rap1B BODIPY-GDP exchange fluorescence; series mostly up to 154 µM.
Test [18] addresses Cytochrome P450 3A4 (Homo sapiens) (UniProt P08684). The experiment in a line: qHTS Assay for Inhibitors and Substrates of Cytochrome P450 3A4 (AID 884). Note: % is set by controls: 0 for no effect and ±100 for the full control effect; nearly all actives have a fitted effect of over 50% in size. To be noted: recombinant CYP3A4, Luciferin-PPXE luminescence; series mostly up to 57.1 µM. An outline of the steps:
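20 nM human CYP3A4 with 25 uM Luciferin-PPXE (at KM) in 200 mM KPO4, preincubated 10 min with compound; NADPH regeneration started a 60 min RT reaction. Luciferin detected by luminescence, normalized to 57 uM ketoconazole as full inhibition.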

[19] abbreviates: measured here: cell count channel max response.
Where [20] appears, read: measured here: lipid channel max response.

Inconclusive results are not listed. Calls of active or inactive are those of the source. Unless noted, calls come from the whole dose curve; as a rule, active = well fitted curve in the direction sought with a large enough effect; inconclusive = small, poorly fitted or top-dose-only effect, or another doubt; inactive = no such curve, though single readings can be large; an effect the other way counts as inactive or inconclusive. A value given as a limit tells only on which side of the number the result lay.

Ubiquitin carboxyl-terminal hydrolase 1 (Homo sapiens), sequence (O94782 whole entry, looked up): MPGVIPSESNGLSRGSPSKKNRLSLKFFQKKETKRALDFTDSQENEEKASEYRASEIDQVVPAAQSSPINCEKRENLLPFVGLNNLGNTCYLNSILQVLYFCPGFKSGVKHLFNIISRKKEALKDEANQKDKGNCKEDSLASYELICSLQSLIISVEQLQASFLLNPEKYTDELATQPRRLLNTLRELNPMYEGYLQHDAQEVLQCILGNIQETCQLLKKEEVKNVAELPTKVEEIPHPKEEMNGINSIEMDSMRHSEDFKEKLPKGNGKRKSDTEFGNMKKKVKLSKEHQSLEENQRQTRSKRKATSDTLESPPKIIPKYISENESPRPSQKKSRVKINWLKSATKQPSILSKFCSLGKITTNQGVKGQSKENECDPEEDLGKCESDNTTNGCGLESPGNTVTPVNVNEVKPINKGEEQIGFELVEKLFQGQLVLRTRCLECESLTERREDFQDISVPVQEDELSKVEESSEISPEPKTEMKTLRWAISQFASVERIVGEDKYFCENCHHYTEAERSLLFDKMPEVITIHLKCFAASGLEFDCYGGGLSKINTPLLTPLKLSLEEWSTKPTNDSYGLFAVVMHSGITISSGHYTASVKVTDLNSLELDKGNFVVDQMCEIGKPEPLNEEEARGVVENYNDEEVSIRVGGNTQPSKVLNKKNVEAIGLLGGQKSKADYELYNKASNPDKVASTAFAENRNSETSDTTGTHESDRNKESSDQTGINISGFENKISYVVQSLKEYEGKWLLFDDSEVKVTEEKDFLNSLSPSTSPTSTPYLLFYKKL
Rap guanine nucleotide exchange factor 3 (Homo sapiens), sequence (O95398 whole entry, looked up): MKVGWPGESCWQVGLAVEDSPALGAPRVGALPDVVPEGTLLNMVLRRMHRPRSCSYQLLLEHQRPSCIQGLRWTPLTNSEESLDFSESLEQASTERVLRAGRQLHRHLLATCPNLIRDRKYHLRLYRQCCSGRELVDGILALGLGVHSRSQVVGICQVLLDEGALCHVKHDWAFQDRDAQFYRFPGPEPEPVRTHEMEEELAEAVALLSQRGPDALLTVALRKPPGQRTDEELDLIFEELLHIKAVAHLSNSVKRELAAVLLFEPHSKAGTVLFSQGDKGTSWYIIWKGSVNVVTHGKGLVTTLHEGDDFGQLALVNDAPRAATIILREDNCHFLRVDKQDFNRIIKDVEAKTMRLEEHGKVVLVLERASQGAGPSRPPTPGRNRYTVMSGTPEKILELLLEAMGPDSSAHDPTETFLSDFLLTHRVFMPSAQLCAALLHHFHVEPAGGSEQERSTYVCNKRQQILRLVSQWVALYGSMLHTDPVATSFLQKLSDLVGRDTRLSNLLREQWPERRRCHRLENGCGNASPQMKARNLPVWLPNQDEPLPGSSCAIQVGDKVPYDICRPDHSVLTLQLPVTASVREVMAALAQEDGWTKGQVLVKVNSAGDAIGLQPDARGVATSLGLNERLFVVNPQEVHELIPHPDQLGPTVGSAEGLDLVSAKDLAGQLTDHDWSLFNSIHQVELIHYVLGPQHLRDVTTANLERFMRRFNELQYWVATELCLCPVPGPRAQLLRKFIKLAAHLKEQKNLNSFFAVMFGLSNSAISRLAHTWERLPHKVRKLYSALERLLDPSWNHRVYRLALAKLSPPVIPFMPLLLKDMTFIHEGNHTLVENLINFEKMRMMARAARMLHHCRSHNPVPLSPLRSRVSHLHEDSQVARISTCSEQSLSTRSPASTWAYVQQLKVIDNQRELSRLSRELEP
Cytochrome P450 3A4 (Homo sapiens), sequence (P08684 whole entry, looked up): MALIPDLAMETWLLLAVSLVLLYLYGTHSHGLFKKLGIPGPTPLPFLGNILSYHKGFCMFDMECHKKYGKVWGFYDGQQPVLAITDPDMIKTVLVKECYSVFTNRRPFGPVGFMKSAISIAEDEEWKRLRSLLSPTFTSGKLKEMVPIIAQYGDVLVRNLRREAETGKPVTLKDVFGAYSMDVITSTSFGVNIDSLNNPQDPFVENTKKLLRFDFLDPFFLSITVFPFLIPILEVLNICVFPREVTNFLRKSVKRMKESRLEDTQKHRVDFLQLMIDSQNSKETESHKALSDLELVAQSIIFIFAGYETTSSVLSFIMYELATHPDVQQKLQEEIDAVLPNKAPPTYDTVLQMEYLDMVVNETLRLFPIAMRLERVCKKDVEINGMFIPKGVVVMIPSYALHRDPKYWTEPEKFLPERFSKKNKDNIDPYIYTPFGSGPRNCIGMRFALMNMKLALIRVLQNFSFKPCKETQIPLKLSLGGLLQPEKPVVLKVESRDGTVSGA
Cytochrome P450 1A2 (Homo sapiens), sequence (P05177 whole entry, looked up): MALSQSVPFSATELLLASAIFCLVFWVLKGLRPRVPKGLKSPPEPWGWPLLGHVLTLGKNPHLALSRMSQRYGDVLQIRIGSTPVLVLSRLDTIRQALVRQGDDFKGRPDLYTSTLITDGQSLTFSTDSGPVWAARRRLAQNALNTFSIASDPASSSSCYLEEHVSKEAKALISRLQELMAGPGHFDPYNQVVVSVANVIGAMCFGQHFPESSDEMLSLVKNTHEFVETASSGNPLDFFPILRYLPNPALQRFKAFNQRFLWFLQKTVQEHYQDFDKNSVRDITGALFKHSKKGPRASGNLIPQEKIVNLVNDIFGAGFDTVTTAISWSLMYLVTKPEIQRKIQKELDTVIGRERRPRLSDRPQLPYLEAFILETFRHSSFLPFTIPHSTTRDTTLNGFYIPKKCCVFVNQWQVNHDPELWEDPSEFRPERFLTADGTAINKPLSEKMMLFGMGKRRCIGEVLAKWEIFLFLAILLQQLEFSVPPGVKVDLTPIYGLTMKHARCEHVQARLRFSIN
3',5'-cyclic-AMP phosphodiesterase 4B (Homo sapiens), sequence (Q07343 whole entry, looked up): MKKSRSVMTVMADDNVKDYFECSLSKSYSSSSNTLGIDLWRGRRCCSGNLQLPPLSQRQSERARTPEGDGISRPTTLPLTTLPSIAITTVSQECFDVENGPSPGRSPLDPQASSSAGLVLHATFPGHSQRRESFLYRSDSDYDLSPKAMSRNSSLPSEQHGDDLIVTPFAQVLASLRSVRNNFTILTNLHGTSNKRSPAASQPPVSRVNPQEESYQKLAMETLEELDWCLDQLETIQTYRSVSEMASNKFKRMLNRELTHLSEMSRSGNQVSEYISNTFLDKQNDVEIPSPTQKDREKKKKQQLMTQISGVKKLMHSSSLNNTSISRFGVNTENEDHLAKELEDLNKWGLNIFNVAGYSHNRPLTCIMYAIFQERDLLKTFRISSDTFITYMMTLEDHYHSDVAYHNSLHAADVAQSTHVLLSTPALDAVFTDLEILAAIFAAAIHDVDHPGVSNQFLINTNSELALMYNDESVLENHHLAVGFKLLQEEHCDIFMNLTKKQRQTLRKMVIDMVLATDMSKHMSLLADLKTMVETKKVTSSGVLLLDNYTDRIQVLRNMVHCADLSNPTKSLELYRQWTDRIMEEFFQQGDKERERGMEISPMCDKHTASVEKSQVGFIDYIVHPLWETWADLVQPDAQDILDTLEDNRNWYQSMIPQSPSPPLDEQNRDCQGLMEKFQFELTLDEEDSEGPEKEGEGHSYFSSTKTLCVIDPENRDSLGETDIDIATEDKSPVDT
Dual specificity protein kinase CLK4 (Homo sapiens), sequence (Q9HAZ1 whole entry, looked up): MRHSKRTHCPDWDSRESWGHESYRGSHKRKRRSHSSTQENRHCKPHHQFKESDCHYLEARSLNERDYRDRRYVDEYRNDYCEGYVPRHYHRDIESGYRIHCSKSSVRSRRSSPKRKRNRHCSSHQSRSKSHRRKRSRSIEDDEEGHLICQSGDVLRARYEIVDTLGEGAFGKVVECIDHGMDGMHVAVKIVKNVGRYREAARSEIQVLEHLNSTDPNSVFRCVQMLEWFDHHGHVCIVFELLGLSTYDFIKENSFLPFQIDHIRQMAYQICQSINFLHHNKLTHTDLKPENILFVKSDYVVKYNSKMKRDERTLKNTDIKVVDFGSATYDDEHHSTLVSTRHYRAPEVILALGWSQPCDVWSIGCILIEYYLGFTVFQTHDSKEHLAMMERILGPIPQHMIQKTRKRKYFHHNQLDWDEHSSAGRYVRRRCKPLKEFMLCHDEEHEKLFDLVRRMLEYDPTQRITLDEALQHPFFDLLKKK
Lysosomal acid glucosylceramidase (Homo sapiens), sequence (P04062 whole entry, looked up): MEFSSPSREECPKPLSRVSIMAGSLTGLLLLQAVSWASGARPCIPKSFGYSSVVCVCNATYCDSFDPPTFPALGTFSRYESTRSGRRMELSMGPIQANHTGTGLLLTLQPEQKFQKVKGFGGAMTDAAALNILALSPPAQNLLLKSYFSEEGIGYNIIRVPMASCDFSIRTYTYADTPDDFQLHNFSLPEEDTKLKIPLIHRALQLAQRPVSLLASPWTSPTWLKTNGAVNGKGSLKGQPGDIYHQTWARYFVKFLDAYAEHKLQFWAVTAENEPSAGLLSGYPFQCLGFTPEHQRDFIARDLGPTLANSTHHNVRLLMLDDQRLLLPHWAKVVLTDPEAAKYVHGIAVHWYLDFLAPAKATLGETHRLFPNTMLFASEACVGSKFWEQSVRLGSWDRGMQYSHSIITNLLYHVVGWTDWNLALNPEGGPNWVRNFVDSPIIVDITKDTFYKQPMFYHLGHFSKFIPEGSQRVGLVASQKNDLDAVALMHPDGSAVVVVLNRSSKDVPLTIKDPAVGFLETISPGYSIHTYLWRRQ

In the case of `COCCn1c(=O)c(-c2cccc(C#N)c2)nc2cnc(N3CCN(C)CC3)nc21`, the Potency in test [1] was > 11.4 µM (inactive); in test [3], 15.8 µM (active); in test [6] it was > 9.22 µM (inactive); in test [7] it was > 46 µM (inactive). The results for the activity change, negative = inhibition in [2], in test [4] and in test [10] were -14.7% (inactive), 0.13% (inactive) and 6.64% (inactive), respectively. For the same compound, the activity, negative = inhibition in test [5] was -4.72% (inactive). Also, the Potency entry in test [8], in [9], in test [11], in test [12], in test [13] and in [14] was “inactive” throughout. Moreover, the results for the max response in test [10] (setting [19]) and in test [10] (setting [20]) were 18.2% and 22.5%, respectively.

Regarding `CN1CCN(c2ncc3nc(-c4cccc(C#N)c4)c(=O)n(CCC#N)c3n2)CC1`, the Potency in [1] is > 11.4 µM (inactive); in [6], > 9.22 µM (inactive); in [7] it was > 46 µM (inactive). Moreover, the values for the activity change, negative = inhibition in [2], in test [4] and in test [10] were -12.4% (inactive), 17.8% (inactive) and 4.89% (inactive), respectively. Further, the Potency result in test [3], in test [8], in test [9], in [11], in test [12] and in test [13] was “inactive” in each case. Besides, the Potency result in test [14] was “inactive”. Besides, the activity, negative = inhibition in test [5] is 19.4% (inactive). In addition, the max response in test [10] (setting [19]) is -1.32%; in [10] (setting [20]), 1.31%.

Consider `Nc1c2ccccc2nc2ccccc12` (tested in a mixture with another compound), for which the Potency result in test [15], in test [16], in test [14] and in test [17] was “inactive” in each case. The activity change, negative = inhibition in test [10] is -15.1% (inactive). The max response in test [10] (setting [19]) is -8%; in test [10] (setting [20]), -17.5%.

Turning to `COC(=O)c1c(C)c2c(c(C)c1O)OC(=O)c1c(C)c(Cl)c(O)c(Cl)c1O2`, the Potency result in [15], in test [16] and in [17] was “inactive” in each case. Besides, the activity change, negative = inhibition in test [10] is 9.5% (inactive). Besides, the max response in [10] (setting [19]) is -4.72%; in test [10] (setting [20]), 1.33%.

For the compound `Cc1cccc2c3c(ccc12)C1=C(C(=O)C3=O)C(C)CO1` (stereo not drawn), the Potency result in [16] and in [17] was “inactive” each time. The activity change, negative = inhibition in test [10] is 8.95% (inactive). The max response was determined as 9.52% in test [10] (setting [19]) and 20.4% in test [10] (setting [20]).

Take `CC1(C)[C@@H](O)CC[C@]2(C)C3C(=O)C=C4C5C[C@@](C)(C(=O)O)CC[C@]5(C)CC[C@@]4(C)[C@]3(C)CC[C@@H]12` (stereo partly drawn): the Potency entry in test [15] and in test [17] was “inactive” throughout. Further, the activity change, negative = inhibition in test [10] is 2.84% (inactive). The max response in [10] (setting [19]) amounted to 8.09%; in test [10] (setting [20]), 11.1%.

In the case of `Nc1ncnc2c1nc(Br)n2C1O[C@H]2COP(=O)(O)O[C@@H]2C1O` (stereo partly drawn), the activity change, negative = inhibition in test [10] is 0.429% (inactive). For the same compound, the figures for the max response in test [10] (setting [19]) and in test [10] (setting [20]) were 27.3% and 29.9%, respectively.

`CN1CCN(c2ncc3nc(-c4ccccc4)c(=O)n(C)c3n2)CC1`: the Potency is > 11.4 µM (inactive) in test [1], 15.8 µM (active) in [3], > 9.22 µM (inactive) in test [6] and > 46 µM (inactive) in test [7]. Moreover, the activity change, negative = inhibition is 19.6% (inactive) in test [2], 23.4% (inactive) in test [4] and 4.64% (inactive) in test [10]. For the same compound, the activity, negative = inhibition in [5] is 20% (inactive). For the same compound, the Potency result in [8], in test [9], in test [11], in test [12], in test [13] and in test [14] was “inactive” in each case. Besides, the max response amounted to 14.1% in test [10] (setting [19]) and 18.5% in [10] (setting [20]).

In the case of `CCCC1O[C@@H]2C[C@H]3[C@@H]4CCC5=CC(=O)C=C[C@]5(C)C4[C@@H](O)C[C@]3(C)[C@]2(C(=O)CO)O1` (stereo partly drawn), the activity change, negative = inhibition in test [10] is 0.423% (inactive). Moreover, the max response in test [10] (setting [19]) was -19.9%; in test [10] (setting [20]), -19.5%.

As for `CC(C)=CCC/C(C)=C/CC/C(C)=C/CC/C(C)=C/CC/C(C)=C/CC/C(C)=C/CC/C(C)=C/CC/C(C)=C/CC/C(C)=C/CO`, the Potency result in test [18], in [16] and in [14] was “inactive” each time. Also, in test [10], the activity change, negative = inhibition is 5.78% (inactive). The max response in test [10] (setting [19]) came out at 6.17%; in [10] (setting [20]) it was 20.4%.
